Bioassay records as filed in PubChem BioAssay.
This is a sample that favours compounds with a hit; in the whole collection about 3.2% have one here.
RE007 growth inh: less growth of the S. pombe RE007 Vpr strain. S. pombe RE007 Vpr strain, BacTiter-Glo ATP luminescence, 24 h. AID 651644. 360,000 compounds, 0.21% hits. Potency, µM (series often up to 92.2 µM), without a hit: at the highest dose activity change, negative = less growth, hits mostly inhibitors; active = well fitted falling curve with a large enough effect; inconclusive = small, poorly fitted or top-dose-only effect; inactive = no such curve, though single readings can be large or run the other way; also: nearly all actives have a fitted effect of over 50% in size
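Fission yeast strain RE007, carrying one chromosomally integrated HIV-1 vpr copy, was seeded at OD 0.01 in PMG+AL medium with 23 nL pinned compound. After 24 h at 30 °C and 99% humidity, viability was read by BacTiter-Glo luminescence.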
AmpC inh detg: blocks E. coli AmpC beta-lactamase in detergent assay | P00811 | AmpC hydrolysis of nitrocefin, absorbance 480 nm, 0.01% Triton | Potency, µM (series often up to 114 µM), without a hit: at the highest dose activity change, negative = inhibition, actives largely listed as inhibitors | 370,000 compounds, 0.041% hits;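 also: 0% = no-compound wells and -100% = no-enzyme wells; nearly all actives have a fitted effect of over 25% in size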
Target sequence (P00811 whole entry, looked up): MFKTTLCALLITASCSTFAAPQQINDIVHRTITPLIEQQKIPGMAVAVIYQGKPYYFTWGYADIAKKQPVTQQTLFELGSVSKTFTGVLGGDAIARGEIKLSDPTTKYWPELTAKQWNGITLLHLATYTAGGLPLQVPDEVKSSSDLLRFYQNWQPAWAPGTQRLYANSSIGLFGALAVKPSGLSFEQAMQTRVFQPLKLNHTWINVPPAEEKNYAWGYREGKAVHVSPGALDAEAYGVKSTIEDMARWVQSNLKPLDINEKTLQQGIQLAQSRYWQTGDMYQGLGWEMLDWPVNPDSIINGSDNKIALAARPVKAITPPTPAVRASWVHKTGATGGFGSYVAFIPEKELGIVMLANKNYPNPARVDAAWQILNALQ
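AmpC (5.3 nM in the dispensed reagent) in 20 mM phosphate pH 7.0 with 0.01% (detergent screen) or 0.0001% Triton X-100 was preincubated with compounds for 15 min at room temperature. Nitrocefin was then added from an 800 uM solution, and hydrolysis was followed at 480 nm.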
AmpC no deterg: AmpC beta-lactamase inhibition without detergent. AmpC nitrocefin hydrolysis, absorbance 480 nm, 0.0001% Triton. Potency, µM (doses to about 57.1 µM), without a hit: top-dose activity change, negative = inhibition, usual class: inhibitors. 330,000 compounds, 0.52% hits. AID 485341;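 also: plate controls were no compound for no effect and no enzyme for full effect; nearly all actives have a fitted effect of over 20% in size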
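20 mM phosphate pH 7.0 + 0.01% (detergent screen) or 0.0001% Triton X-100; 5.3 nM AmpC reagent; cpd preinc 15 min RT; nitrocefin (800 uM stock) to start; A480 q20 s × 4 min; Activity was normalised to no-enzyme and no-compound control wells.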
AMA1-RON2 inh: inhibitors of Plasmodium falciparum AMA1-RON2 interaction; AlphaScreen AMA1-biotinylated RON2 peptide binding; Potency, µM (top dose mostly 58.2 µM), for inactives: top-dose activity change, negative = inhibition, most hits filed as inhibitors; 360,000 compounds, 0.2% hits;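 also: 0% = vehicle wells and -100% = peptide control; nearly all actives have a fitted effect of over 45% in size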
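AMA1 (3D7) with his tag at 25 nM final met compounds first, then biotinylated RON2 peptide at 25 nM; detection used donor plus acceptor beads, 10 µg/mL apiece, read by AlphaScreen after 30 min at room temperature.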
Sm TGR inh: inhibitors of Schistosoma mansoni thioredoxin glutathione reductase | Potency, µM (series often up to 114 µM), without a hit: at the highest dose activity change, negative = inhibition, most hits filed as inhibitors | 360,000 compounds, 3% hits | Q962Y6 | purified TGR, DTNB reduction, TNB absorbance 405 nm; also: nearly all actives have a fitted effect of over 60% in size
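Kinetic colorimetric format: TGR-catalysed, NADPH-driven DTNB reduction monitored via TNB absorbance. Enzyme dispensed at 20 nM; compound exposure 15 min at room temperature before reaction start.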
Numbers without * were called inactive; u = inconclusive; x = no result given. Unless noted, calls follow the shape of the dose curve; as a rule, active = well fitted curve in the direction sought with a large enough effect; inconclusive = small, poorly fitted or top-dose-only effect, or another doubt; inactive = no such curve, though single readings can be large; an effect the other way counts as inactive or inconclusive. Unless noted, % is scaled to controls: 0 for no effect and ±100 for the full control effect; potency is read from the fitted curve at half-maximal effect.

SMILES | RE007 growth inh | AmpC inh detg | AmpC no deterg | AMA1-RON2 inh | Sm TGR inh
O=C(Nc1ccccc1C(=O)NCCCN1CCOCC1)c1ccc(F)cc1 | -4% | -10% | -8% | 5% | 89µM*
CC(CCc1ccco1)N(C)S(=O)(=O)c1csc(C(N)=O)c1 (stereo not given) | -15% | 1% | -17% | 0% | -8%
CCOC(=O)c1sc2nc(-c3ccco3)c3c(c2c1N)CC(C)(C)OC3 | -29% | -11% | 34% | -8% | 0.89µM*
Nc1cccnc1S(=O)(=O)c1ccccc1 | -6% | -11% | -14% | -4% | 4%
Cc1[nH]c2ccccc2c1C(c1ccncc1)N1CCC(C)CC1 (stereo not given) | -3% | -7% | -2% | -10% | 2.5µM*
COc1ccc(CCNC(=O)CSc2n[nH]c(N)n2)cc1 | -3% | 100µM* | -23% | 2% | 6%
COc1ccccc1NC(=O)C1C2C=CC(O2)C1C(=O)O (stereo not given) | x | -3% | -4% | x | 40µM*
CC1=C(C(=O)Nc2ccccc2)C(c2ccccn2)n2nc(SCc3ccccc3)nc2N1 (stereo not given) | x | -8% | x | x | -2%
O=C(NC1(C(F)(F)F)Oc2ccccc2O1)N1CCC2(CC1)OCCO2 | 3% | u | -13% | -4% | 18µM*
Oc1ccc(C2=NN(c3ccccc3)C(c3ccc(F)cc3)C2)cc1 (stereo not given) | 40µM* | 13% | -57% | 3% | 10%
CCN(CC)c1nn2c(=O)c(C(=O)NCc3ccccc3Br)cnc2s1 | x | 19% | x | x | 4%
CC(C)NC(=O)c1cc(-c2ccco2)nn1-c1ccc(Cl)cc1 | -8% | 2% | -34% | -20% | 2.8µM*
CC(C)(C)OC(=O)N1CCC(c2c(C(=O)NCCN3CCCC3)cnn2-c2ccc(Cl)cc2)CC1 | x | 14% | x | x | 2%
O=C(NCCc1ccccc1)c1ccc2nc(-c3ccco3)c(-c3ccco3)nc2c1 | -19% | -9% | 16µM* | 1% | 1.3µM*
Cc1c(S(=O)(=O)c2ccccn2)c(N)n(Cc2ccccc2Cl)c1C | -26% | -7% | 7% | -14% | 2µM*
Cc1ccc(N2CCOCC2)c2c1C(=O)c1ccccc1C2=O | 4% | 3% | 120% | 14µM* | 6%
CCOC(=O)c1c(S(=O)(=O)N2CCCC(C(=O)N3CCN(c4ccc(F)cc4)CC3)C2)c(C)n(C)c1C (stereo not given) | x | -4% | x | x | -1%
COc1ccc2ccc(O)c(CN3CC=C(c4ccccc4)CC3)c2c1 | -22% | -12% | -12% | -7% | 8.9µM*
COc1ccc(C(=O)Nc2nc3n(n2)C(c2ccc(Cl)cc2)C=C(c2ccccc2)N3)cc1OC (stereo not given) | x | 20% | x | x | 22µM*
CC(C)NC(=O)c1cc(-c2ccco2)on1 | -4% | 4% | -12% | 1% | -1%
O=C1CC(N2CCN(c3cccc(C(F)(F)F)c3)CC2)C(=O)N1c1ccc(F)cc1 (stereo not given) | -5% | -8% | 91% | -9% | -44%
COc1ccc(CCNC(=O)C2COc3ccccc3C2)cc1OC (stereo not given) | x | 22% | x | x | 4%
Cc1ccc(NC(=O)CN2C(=O)N/C(=C\c3cccn3-c3cccc(C(=O)O)c3)C2=O)cc1 | 45% | -1% | -21% | 10% | -22%
COc1ccccc1Oc1c(C)oc2cc(OC(=O)N(C)C)ccc2c1=O | 13% | -8% | 17% | 6% | 4%
CCOC(=O)c1ccc(N=c2sc(C(=O)OC)cc(=O)n2-c2ccc(C(=O)OCC)cc2)cc1 | -2% | -11% | u | -18% | 9%
SMILES | RE007 growth inh | AmpC inh detg | AmpC no deterg | AMA1-RON2 inh | Sm TGR inh
O=C1S/C(=C\c2ccc(N3CCOCC3)o2)C(=O)N1Cc1c(F)cccc1Cl | -19% | -2% | -8% | 4% | 2.8µM*
COc1ccc(NC(=O)C(=O)NCc2ccco2)c(OC)c1 | x | 12% | x | x | -1%
CCn1nc(C)cc1C(=O)Sc1ccc(Cl)cc1Cl | u | 1% | -8% | 1% | 3.5µM*
Cc1cccc(NC(=O)CN2C(=O)N/C(=C/c3ccc(C)o3)C2=O)c1 | -13% | -7% | -31% | 9% | 50µM*
COc1cc(/C=C2\SC(=S)N(Nc3ccccc3)C2=O)ccc1O | 3% | -13% | -21% | u | -15%
O=c1cc(O)c2ccc(O)cc2o1 | -7% | -7% | -32% | -7% | 0%
Cc1ccc(-c2nc3cc(N)ccc3o2)cc1 | -23% | 4% | 5% | -4% | 6%
Oc1[nH]c2ccccc2c1N=NC(=S)NCCc1ccccc1 | x | u | 25µM* | -5% | -8%
Cc1ccc(S(=O)(=O)Nc2cc(=O)[nH]c(SCc3ccccc3Cl)n2)cc1 | -22% | u | 10µM* | -5% | -2%
O=C(Oc1oc(-c2ccco2)nc1C=Nc1ccccc1)c1ccoc1 | -18% | -15% | -13% | -6% | 1.4µM*
COc1ccc(CCNC(=O)CSc2ccc(-c3ccco3)nn2)cc1OC | 5% | -4% | -13% | -10% | 18µM*
NC(=O)COc1ccccc1C1=NO[C@@](CC(=O)O)(C(=O)Nc2ccc3c(c2)OCCO3)C1 | 3% | -2% | -6% | 0% | 18µM*
Cc1cc(C)cc(N2CN=c3s/c(=C\c4ccco4)c(=O)n3C2)c1 | -14% | -3% | -29% | 11% | -14%
COc1ccc(NC(=O)CCNS(=O)(=O)c2ccc(Cl)c([N+](=O)[O-])c2)cc1S(N)(=O)=O | 9% | -13% | -20% | 14% | 35µM*
CC(=O)n1nc(-c2ccco2)nc1SCc1ccccc1 | 0% | -13% | -24% | -7% | 32µM*
CCOC(=O)C1=C(c2ccccc2)OC(N)=C(C#N)C1c1cccs1 (stereo not given) | 13% | 5% | -28% | 6% | 45µM*
O=C(CSc1ncc(CO)n1Cc1ccccc1)Nc1ccc(C(F)(F)F)cc1 | x | -1% | x | x | -10%
Cc1ccc(C2=Nc3ccccc3N(CC(=O)NCc3ccccc3Cl)C(=O)C2)cc1C | x | 19% | x | x | 2%
CCn1nc(C)cc1-c1nnc(Sc2ncc([N+](=O)[O-])s2)n1C | 35µM* | u | -40% | -4% | 0.28µM*
O=C(Cn1cnc2onc(-c3ccc(F)cc3)c2c1=O)Nc1ccc(F)c(Cl)c1 | x | -8% | x | x | -3%
